In all, about 52,000 sequences went through this assay and about 210 (0.4%) were called active. The full list was thinned out, with actives kept by preference. Unmarked numbers belong to inactive results.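 How the source made its calls: active means gene whose silencing raises cell survival under the drug, median off-target-corrected z-score across its silencing RNAs 2 or more; inactive means the rest.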
Assay: Resistance to Poly (ADP-Ribose) Polymerase inhibitor: Gene Identification via Genome-wide siRNA Screen
Conditions: mouse BRCA2 R2336H ES cells, olaparib, CellTiter-Glo viability; stronger effect = higher value
From the text: The role of Poly (ADP-Ribose) Polymerase (PARP) proteins in DNA repair has been elegantly utilized for the synthetic lethality-based treatment of BRCA-deficient tumors by PARP inhibitors. PARP inhibitors are now being used for treatment of BRCA-deficient breast and ovarian cancers. […] While several mechanisms of drug resistance have been identified, majority of these tumors develop drug resistance due to unknown causes. To identified novel regulators of chemo-resistance in BRCA2-mutated cells, we performed a genome wide siRNA library screen. We have found ES cells expressing a hypomorphic allele of BRCA2 to be hypersensitive to PAPP inhibitors (such as olaparib). We used ES cells expressing a mutant allele of BRCA2 that has a single amino acid substitution at position 2336 (arginine to histidine, R2336H). The screen was conducted using an Ambion (Thermo) Silencer Mouse Genome siRNA collection. The library targets 17,575 mouse genes with 3 siRNAs per gene. TET2 (E130014J05Rik) was identified as a top candidate.
Transfections were performed in 384 well plates (Corning 3707). Plates were coated with 0.1% gelatin in H2O overnight at ambient temperature. Gelatin solution was aspirated (BioTek EL406) and siRNAs were printed using a Bravo VPrep liquid handler integrated within a BioCel automation platform (Agilent). Cell viability was measured using CellTiter Glo (Promega). For transfections, […] of serum free media containing Lipofectamine RNAiMax […] was added to wells containing siRNA (0.8pmol). Lipid and siRNA were allowed to complex for 45 min at ambient temperature before addition of 1000 cells in DMEM, 30% FBS to yield final transfection mixtures containing 20 nM siRNA in DMEM, 15% FBS. PARPi (olaparib, AZD2281) was added 48 h post-transfection (500 nM) and viability (CellTiter Glo, Promega) was assayed 72 h later on a PerkinElmer Envision 2104 Multilabel plate reader. Ambion Silencer Select Negative Control #2 was incorporated on all screening plates (16 wells) and the median negative control value on each plate was used for normalization. An siRNA targeting Trp53 was used as a positive control. This control yielded a median protective effect of ~1.9 fold versus negative control throughout the screen. The median absolute deviation (MAD) based z-score was calculated for each siRNA. Genes were then ranked by taking the median value for all siRNAs tested against a given gene. Scores were also adjusted for seed-based off-target effects to help deprioritize likely false positives.

Sequence | z-score
CGUUUGCUCUAAAGCCAGGTT against BC004728 | 1.02
GGACUUUUACCAGUUCUCCTT against Ece2 | 0.967
GCGUGCAGCCCUCAAUGAATT against Ppp2r5b | 1.44 (active)
GGAGCAAUGUUGUCACAACTT against Fbln1 | -0.548
UAGCCAUCGCUCUUUCUUATT against Olfr594 | -0.973
GGAGAGAACUGGAAGAGAGTT against 0610040D20Rik | -2.18
GGUGAUCUUCAAAUUGGAGTT against Zfp90 | -0.401
GGGUAACAGUGGUGAACCUTT against Col1a1 | -1.52
GCUUAUGAUGAACAAGCCCTT against Aplra1 | 0.51
GGUGGUUACAACCGAAGCATT against Fus | 2.95 (active)
CCAAGCAACACCACUCAUCTT against Centb2 | -0.144
GGUUGCAUCACAGCGUAUATT against Plekhe1 | 0.0124
GGAUGGUCAUAAGGAUCAATT against Gpr128 | 2.66 (active)
GGUGUCUGAAUUUGUGGCUTT against Abtb1 | 1.65
CCUGCACAGGAUAAUUAUGTT against Zfp426 | 1.21
GGCUGUACAGUCAUGCAAGTT against Adamts5 | 2.62 (active)
GGCACAUGCCCUUUUCUACTT against Cog1 | 0.266
GGGAUUUAACAACAUGUAATT against Slc20a1 | 2.29 (active)
GGACAGUGUUUACAAACUUTT against Fbxw7 | 0.328
GCUAAUUUGACAAAGACGGTT against Bfsp2 | 1.26
GAGUCCCUUGGCAGCUCAUTT against Klra8 | -0.753
CCAACUAUAACUCAGUCACTT against Ebf1 | 0.374
CCUACUUCCUCCAUUUAGGTT against 5033413D22Rik | 1.42

Sequence | z-score
GGGACCAAGCAGGUAAAAATT against Kif3a | 4.17 (active)
GCAGCUGGCUGCUUUCACATT against AV028368 | -0.955
GGAAGAAAGCCAUUUGCUUTT against 4632412I24Rik | 0.766
GGCUCCUUAAAGAUAUGUUTT against Nsmaf | 0.332
GGUGGGAAUGGGAAUCAGUTT against Akr1e1 | 1.57
GGGAGAGUCAAAAAAAGAUTT against Khdrbs1 | 2.83 (active)
CCCGCUCAAGAUCCUGUUUTT against 2310011J03Rik | -1.85
GGAUCACAGCGAUUAUUGATT against D630028G08Rik | -0.512
GGUGGUGUUUCAUAAGAUGTT against Rragc | 0.792
GGAACAUCAGGUGCAUGUGTT against Pkd1 | 1.9
GGCUGUGGACUUUUGUAAUTT against 3110002H16Rik | 0.704
GGACCAGCACCAUUUCCUATT against Tce4 | -0.603
CCAUGAUGAUAAUCUGAAUTT against B930090D16Rik | 0.709
GGCGGUGAUCCAGGGUUUATT against Klc2 | -0.0337
CCUGAGAACAUUUUAAUCATT against Tas2r116 | -0.685
GGGCUGAUGUGGGCUAAAUTT against 1110001E17Rik | 4.07 (active)
GGUUAUCACUCCUCAACAATT against Foxp1 | -0.826
GGAGCAAAUCCAGAGCAACTT against Actr8 | 2.88 (active)
GGCGAAGGUGUAGAAUCUCTT against A830094I09Rik | 2.23 (active)
CCUCAAUUGCAUGUGACCUTT against Itgb1bp1 | -0.642
CCACCAGACUCAUAUUAACTT against LOC433501 | -0.496
GGCAGCGCAAUGGAUUAGUTT against Chrng | 1.99 (active)
CCUCCACUUACUUUGGGUGTT against Cic | 1.48 (active)

Sequence | z-score
GGUUUUUUACACAACAUGCTT against 1110067D22Rik | 0.0564
CGAAGCUAAAGGAUAUAGATT against 1110025H10Rik | 0.236
CCAACUUCAAAACUAUCGUTT against Trp53bp1 | 1.96 (active)
GGAUGUGGCUGCUUUGAAGTT against Wbscr27 | 0.123
GCAAAACCUACUGCGUGGATT against 2410195B05Rik | 0.682
GGCUUAUUUUUCUUCAGUUTT against Ext1 | -0.0515
GGGACUUUCAUAAUGCCAGTT against Snip1 | 0.733
GGAAGUAGAGACAGGAGGATT against AF119384 | 1.25
GCUUUACUUCUUCCUCAUUTT against Olfr924 | -0.698
GGGAUCGAUCAAUCAUAACTT against Tcfap2c | 1.8
CCACAAAGAAUGCAUUACUTT against BC022146 | -1.42
CGGGAACUCACCGAAAAGATT against 4921521N14Rik | 0.566
GCAUGAUUUAGAUCGAGUATT against Uqcrfs1 | -1.17
GGUCAUUUCAAGUGCUAAGTT against D7Ertd680e | 1.01
GGCACCUAAAUUCUUGAAUTT against Hspb6 | -0.361
GGAAGAAAACAUGGAAGAATT against Usp47 | 3.28 (active)
GUUGAGGAUAACAUUGAACTT against MGC102419 | -0.623
GGUCGGAAGAAUCUAAAGGTT against Dmp1 | 0.0661
GCUCAAACAGAUACACGGATT against Ap2a2 | 0.288
GGAGACAAAUAUGAUGUAUTT against Hook1 | -1.94
GGACCAGGUAUUCAUGAUCTT against Sema3c | 1.79
GCCUCCACAUAGCUUCAACTT against 1110030H02Rik | 1.14
